Active and inactive are the calls of the source.

Assay [1] has as its system Human papillomavirus type 1a protein E7 (residues 44-93). Put plainly: HPV1a E7 fragment binders on microarrays, primary screen, biochemical, small-molecule microarray, residues 44-93, 635 nm fluorescence (AID 1108).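 Also: E7 fragment applied at 1 µg/mL in TBST for 1 h at 4 C; score combines spot fluorescence with its signal to noise ratio.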 The conditions noted are these: small-molecule microarray binding, fluorescence 635 nm; higher = more signal.
Assay [2] can be described thus: modulators of HCV replicon luciferase signal, primary screen, HCV replication inhibitor project, Huh7 cells, luciferase reporter (AID 1109).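 Also: huh7 hepatoma cells harbouring a luciferase neomycin HCV replicon reporter; luciferase luminescence as measure of HCV replicon replication; test concentration not given here.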 The conditions noted are these: 48 h, higher = more signal. In general terms: A replicon is a self-replicating genome or part of one, used to study replication in cells.
In assay [3] the target is Left-right determination factor 2 (Homo sapiens) (UniProt O00292). Put plainly: LEFTY2 binders on small-molecule microarrays, primary screen, biochemical, small-molecule microarray, 635 nm fluorescence scan (AID 1110). The conditions noted are these: LEFTY2 binding, higher = more signal.
Chain of Left-right determination factor 2 (Homo sapiens) (O00292 whole entry, looked up): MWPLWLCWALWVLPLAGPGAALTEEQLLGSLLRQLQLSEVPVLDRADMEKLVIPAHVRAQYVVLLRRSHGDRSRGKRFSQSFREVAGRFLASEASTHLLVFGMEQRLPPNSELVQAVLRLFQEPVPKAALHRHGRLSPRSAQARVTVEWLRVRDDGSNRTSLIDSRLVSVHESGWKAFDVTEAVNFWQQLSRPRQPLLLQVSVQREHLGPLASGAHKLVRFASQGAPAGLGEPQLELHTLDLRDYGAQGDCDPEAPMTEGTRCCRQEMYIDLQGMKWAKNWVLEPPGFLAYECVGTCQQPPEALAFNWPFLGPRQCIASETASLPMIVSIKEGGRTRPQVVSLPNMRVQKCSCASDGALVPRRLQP
The target of assay [4] is Calmodulin-1 (Homo sapiens) (UniProt P0DP23). Put plainly: CALM1 binders on microarrays, EGTA buffer, profiling panel, biochemical, small-molecule microarray, Cy5-labelled CALM1 (AID 1111).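 Also: labelled calmodulin applied in Tris saline Tween buffer holding calcium plus EGTA and DTT.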 The conditions noted are these: Cy5-CALM1 binding fluorescence, higher = more signal.
For assay [5] the target is unchanged. Put plainly: calcium-bound CALM1 binders on microarrays, profiling panel, artefact control for SMM control-protein annotation, biochemical, small-molecule microarray, Cy5-labelled CALM1, plus calcium (AID 1112).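 Also: score merges spot fluorescence with signal to noise from triplicate slides.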 As to conditions: Cy5-CALM1 binding fluorescence, higher = more signal.
A short description of assay [6]: small-molecule microarray binders of probe aWnt5a, primary screen, biochemical, biotinylated probe, 635/667 nm fluorescence (AID 1113).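 Also: score merges 667 nm fluorescence intensity with signal-to-noise per printed feature.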 The conditions noted are these: higher = more signal.
Assay [7] is described as follows: small-molecule microarray binders of probe aShh, primary screen, biochemical, biotinylated probe, 635/667 nm fluorescence (AID 1114).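 Also: probe is biotin-labelled aShh protein from a stem cell growth factor screen; measures binding of labelled protein to compounds printed on the slide; score merges feature fluorescence at 667 nm with signal-to-noise.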 As to conditions: higher = more signal.
A short description of assay [8]: small-molecule microarray binders of probe aNog, primary screen, biochemical, biotinylated probe, 635/667 nm fluorescence (AID 1115).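 Also: probe is biotinylated aNog protein used at 0.15 µg/mL for 1 h at 4 C; z-score combines 667 nm fluorescence of each spot with its signal to noise.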 The conditions noted are these: higher = more signal.
Assay [9] concerns the target Torsin-1A-interacting protein 1 (Homo sapiens) (UniProt Q5JTV8). Put plainly: LAP1 binders from COS7 cell lysate, primary screen, small-molecule microarray, 635/667 nm fluorescence (AID 1116). As to conditions: COS7-hLAP1 lysate binding, 635 nm fluorescence, higher = more signal.
Assay [10] has as its target Alpha-bungarotoxin (Bungarus multicinctus) (UniProt P60615). Put plainly: alpha-bungarotoxin binders on microarray, profiling panel, artefact control for SMM control protein annotation, biochemical, small-molecule microarray, Alexa647 label, 635/667 nm fluorescence (AID 1117). The conditions noted are these: alpha-BTX-A647 binding fluorescence, higher = more signal.
In assay [11] the target is Albumin (Bos taurus) (UniProt P02769). Put plainly: bovine serum albumin binders on microarray, profiling panel, artefact control for SMM control protein annotation, biochemical, small-molecule microarray, Alexa647 label, 635/667 nm fluorescence (AID 1118).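 Also: score merges 667 nm emission intensity and signal-to-noise per printed compound spot.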 The conditions noted are these: BSA-A647 binding, fluorescence 635 nm, higher = more signal.
Chain of Albumin (Bos taurus) (P02769 whole entry, looked up): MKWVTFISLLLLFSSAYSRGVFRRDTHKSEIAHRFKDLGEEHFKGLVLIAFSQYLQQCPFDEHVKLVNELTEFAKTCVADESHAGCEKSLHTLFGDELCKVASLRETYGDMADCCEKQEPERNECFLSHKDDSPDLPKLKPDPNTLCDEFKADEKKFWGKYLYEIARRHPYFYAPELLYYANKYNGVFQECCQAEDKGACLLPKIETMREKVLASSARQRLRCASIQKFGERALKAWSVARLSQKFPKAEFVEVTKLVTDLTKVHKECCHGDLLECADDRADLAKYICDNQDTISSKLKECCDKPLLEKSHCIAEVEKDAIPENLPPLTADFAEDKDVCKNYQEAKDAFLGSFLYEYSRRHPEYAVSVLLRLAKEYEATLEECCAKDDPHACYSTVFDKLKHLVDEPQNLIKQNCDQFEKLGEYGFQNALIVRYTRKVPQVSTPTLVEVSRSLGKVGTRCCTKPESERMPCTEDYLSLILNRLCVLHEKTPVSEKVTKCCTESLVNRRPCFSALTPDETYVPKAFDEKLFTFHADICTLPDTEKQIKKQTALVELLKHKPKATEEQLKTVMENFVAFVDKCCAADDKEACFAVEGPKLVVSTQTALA
Assay [12] can be described thus: small-molecule microarray binders of probe aXIP, primary screen, biochemical, NeuroSMM set, 635/667 nm fluorescence (AID 1119).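 Also: probe is the protein aXip251-270 applied at 1 µg/mL to compound-printed slides; binding of probe to printed compounds measured as 667 nm fluorescence plus signal to noise.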 The conditions noted are these: higher = more signal, called active from +8 up or from −8 down.
Assay [13] can be described thus: small-molecule binders of probe aNOTCH3, primary screen, biochemical, small-molecule microarray, 635/667 nm fluorescence (AID 1120).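 Also: probe is a biotin-tagged antibody raised against NOTCH3 rather than NOTCH3 protein; score merges spot fluorescence near 667 nm with spot signal to noise.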 As to conditions: higher = more signal.
Assay [14] can be described thus: small-molecule binders of probe aNOTCH2, primary screen, biochemical, small-molecule microarray, 635/667 nm fluorescence (AID 1121).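 Also: score merges feature fluorescence read at 667 nm with its signal to noise.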 The conditions noted are these: higher = more signal.
The target of assay [15] is Carbonic anhydrase 2 (Homo sapiens) (UniProt P00918). Put plainly: CAII small-molecule binders, profiling panel, biochemical, small-molecule microarray, Alexa647-labelled CAII (AID 1122). The conditions noted are these: CAII-A647 binding fluorescence, higher = more signal.
Assay [16] in a line: COS7 lysate on small-molecule microarray, probe aHis, 635 nm (AID 1123).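 Also: z-score combines 667nm fluorescence intensity with signal-to-noise per printed compound spot.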 The conditions noted are these: COS7 cell lysate, fluorescence, higher = more signal.
The nature of assay [17]: compound binding in COS7 lysate, probe aLAP1, primary screen, cell lysate, small-molecule microarray (AID 1124).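 Also: lysate comes from COS7 cells expressing LAP1 and is applied at 0.3 µg/mL; score merges spot fluorescence near 667 nm with signal-to-noise over triplicate slides.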 The conditions noted are these: probe aLAP1, fluorescence, higher = more signal.
Assay [18] has as its system Sam68 (KHDRBS1). Put plainly: Sam68 small-molecule binders, primary screen, biochemical, small-molecule microarray, 635 nm fluorescence (AID 1125).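 Also: score merges 667 nm channel intensity with signal to noise over triplicate slides.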 As to conditions: small-molecule microarray binding, higher = more signal.
In assay [19] the test system is Chordin-like protein 2 (CHRDL2). Put plainly: CHRDL2 small-molecule binders, primary screen, biochemical, small-molecule microarray, 635 nm fluorescence (AID 1126).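 Also: printed compound slides probed with Chrdl2 protein at 4 µg/mL for 1 h at 4 C; score merges 667 nm emission intensity with signal to noise over three replicate slides.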 As to conditions: small-molecule microarray binding, fluorescence 635 nm; higher = more signal.
In assay [20] the target is Concanavalin-A (Canavalia ensiformis) (UniProt P02866). Put plainly: ConA small-molecule binders, primary screen, artefact control for SMM control protein annotation, biochemical, small-molecule microarray, Alexa647 label, 635 nm (AID 1127).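 Also: z combines 667 nm emission intensity with signal-to-noise across three replicate slides.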 The conditions noted are these: ConA-A647 binding fluorescence, higher = more signal.
Chain of Concanavalin-A (Canavalia ensiformis) (P02866 whole entry, looked up): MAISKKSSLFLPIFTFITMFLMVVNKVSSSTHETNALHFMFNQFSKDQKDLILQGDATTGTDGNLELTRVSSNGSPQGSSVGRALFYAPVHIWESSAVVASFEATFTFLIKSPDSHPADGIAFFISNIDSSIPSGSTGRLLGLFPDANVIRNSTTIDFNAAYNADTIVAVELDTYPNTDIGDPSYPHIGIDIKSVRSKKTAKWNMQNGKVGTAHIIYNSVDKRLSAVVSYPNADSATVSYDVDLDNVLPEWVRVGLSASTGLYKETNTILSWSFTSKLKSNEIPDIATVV

Chain of Alpha-bungarotoxin (Bungarus multicinctus) (P60615 whole entry, looked up): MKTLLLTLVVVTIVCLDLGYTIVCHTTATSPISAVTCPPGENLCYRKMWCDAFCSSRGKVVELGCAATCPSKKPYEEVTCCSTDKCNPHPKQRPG
Chain of Torsin-1A-interacting protein 1 (Homo sapiens) (Q5JTV8 whole entry, looked up): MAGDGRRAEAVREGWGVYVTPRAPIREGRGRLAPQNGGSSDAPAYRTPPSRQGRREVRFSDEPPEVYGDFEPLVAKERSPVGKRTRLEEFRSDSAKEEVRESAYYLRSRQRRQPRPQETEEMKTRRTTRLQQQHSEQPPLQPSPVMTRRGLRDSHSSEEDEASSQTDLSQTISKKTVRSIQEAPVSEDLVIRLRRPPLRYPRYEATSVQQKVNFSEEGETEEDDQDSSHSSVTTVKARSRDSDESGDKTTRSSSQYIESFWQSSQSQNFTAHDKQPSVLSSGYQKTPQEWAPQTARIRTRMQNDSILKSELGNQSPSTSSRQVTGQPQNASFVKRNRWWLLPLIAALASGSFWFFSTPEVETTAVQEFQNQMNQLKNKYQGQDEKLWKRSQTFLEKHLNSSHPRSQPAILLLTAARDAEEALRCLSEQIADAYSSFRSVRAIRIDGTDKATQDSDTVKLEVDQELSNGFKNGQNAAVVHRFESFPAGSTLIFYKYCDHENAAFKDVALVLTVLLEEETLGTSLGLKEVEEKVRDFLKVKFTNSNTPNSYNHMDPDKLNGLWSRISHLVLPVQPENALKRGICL

As to `CN1CCC(CCCO)=CC1c1cccs1` (stereo not given), the composite z-score in [1] is -1.03; in assay [3] it was -0.0692; in assay [4] it was -0.949; in assay [5], -0.431; in [6] it was -0.176; in assay [7], -0.0474. Also, the composite z-score in assay [8] was -0.305; in assay [9] it was 0.427; in assay [10], -0.0493; in assay [11] it was -0.552; in [13], -0.0048; in [14], -0.148. For the same compound, the composite z-score in assay [15] is 0.74; in assay [16], -0.743; in assay [17], -0.476; in [18], -0.203; in assay [19], -0.154; in [20], -0.384. The z-score in assay [2] is -0.132. For the same compound, the composite Z-score in assay [12] was 0.639 (inactive).
Regarding `COc1ccc(C(O)C2C=CC3C(=O)N(C)C(=O)C3N2NC(=O)OC(C)(C)C)c2ccccc12` (stereo not given), the composite z-score is 1.5 in assay [1]; -0.107 in [3]; 1.56 in [4]; 0.47 in assay [5]; 0.246 in assay [6]; 0.275 in [7]. Also, the composite z-score in [8] was 1.8; in assay [9] it was 0.163; in [10], 1.17; in [11] it was 1.02; in assay [13] it was 0.424; in [14], 0.0315. Further, the composite z-score was 0.745 in [15]; 2.98 in [16]; 0.404 in assay [17]; 1.3 in assay [18]; -0.345 in assay [19]; 1.11 in assay [20]. The same compound registered a z-score in assay [2] of -1.45. Also, in assay [12], the composite Z-score is -0.128 (inactive).
In the case of `CO[C@H]1O[C@H](CO)[C@@H](OC(=O)Nc2ccccc2)[C@@H]2OC(=O)[C@@H](Cc3ccc4ccccc4c3)C/C=C/C[C@H](Cc3ccc4ccccc4c3)C(=O)O[C@@H]12`, the composite z-score in assay [1] was 0.601; in [3], 0.0985; in assay [4] it was 0.697; in assay [5], -0.56; in assay [6], -0.006; in assay [7], -0.237. For the same compound, the composite z-score in assay [8] is 1.3; in assay [9], 1.72; in [10], 0.322; in assay [11], 0.615; in assay [13], -0.0371; in assay [14], -0.146. Also, the composite z-score is 0.324 in [15]; 1.38 in assay [16]; 0.313 in assay [17]; 1.21 in [18]; 0.34 in assay [19]; 0.983 in assay [20]. The compound also yielded a z-score in [2] of -2.92. In assay [12], the composite Z-score was 1.08 (inactive).
Regarding `CCN(CC)c1ccc(N2CC=CC34O[C@@H]5C=CCOC(=O)[C@@H]5[C@H]3C(=O)N(CCCCCCO)[C@@H]4C2=O)cc1` (stereo not given in full), the composite z-score in assay [1] is 1.01; in assay [3], -0.699; in [4], -0.333; in assay [5], 0.48; in assay [6], -0.152; in assay [7], -0.0035. Moreover, the composite z-score in assay [8] is -0.248; in [9], 2.01; in [10] it was -0.226; in assay [11], 0.99; in assay [13] it was -0.126; in [14] it was -0.174. Further, the composite z-score in assay [15] was 0.909; in [16], 0.922; in [17], 0.751; in [18], 0.0127; in [19], -1.5; in assay [20] it was -0.214. Further, the z-score in assay [2] is -1.4. For the same compound, the composite Z-score in [12] was 0.451 (inactive).
For the compound `CO[C@H]1O[C@H](CO)[C@@H](OC(=O)Nc2ccc(Oc3ccccc3)cc2)[C@H](OC(=O)Nc2ccc3c(c2)OCO3)[C@@H]1OC(=O)Nc1ccc2c(c1)OCO2`, the composite z-score in assay [1] is 0.794; in assay [3] it was 0.627; in [4], 1.15; in [5] it was -0.23; in assay [6], 0.0374; in assay [7] it was 0.246. Besides, the composite z-score came to 0.565 in assay [8]; 1.37 in [9]; 1.26 in [10]; 0.277 in assay [11]; 0.327 in assay [13]; 0.0248 in [14]. For the same compound, the composite z-score amounted to 0.333 in assay [15]; 2.02 in assay [16]; 0.869 in assay [17]; 1.3 in assay [18]; 0.335 in assay [19]; 1.18 in [20]. In addition, the z-score in assay [2] came to 0.166. Further, in [12], the composite Z-score was 1.29 (inactive).

Source of the values: PubChem BioAssay.
